Screens from PubChem.
USP30 inh = human USP30 deubiquitinase inhibition | 47,000 compounds, 5.3% hits | Q70CQ3 | AID 1645860 | purified USP30, Ub-rhodamine cleavage fluorescence | inhibition, % at 25 µM
Target sequence (Q70CQ3 whole entry, looked up): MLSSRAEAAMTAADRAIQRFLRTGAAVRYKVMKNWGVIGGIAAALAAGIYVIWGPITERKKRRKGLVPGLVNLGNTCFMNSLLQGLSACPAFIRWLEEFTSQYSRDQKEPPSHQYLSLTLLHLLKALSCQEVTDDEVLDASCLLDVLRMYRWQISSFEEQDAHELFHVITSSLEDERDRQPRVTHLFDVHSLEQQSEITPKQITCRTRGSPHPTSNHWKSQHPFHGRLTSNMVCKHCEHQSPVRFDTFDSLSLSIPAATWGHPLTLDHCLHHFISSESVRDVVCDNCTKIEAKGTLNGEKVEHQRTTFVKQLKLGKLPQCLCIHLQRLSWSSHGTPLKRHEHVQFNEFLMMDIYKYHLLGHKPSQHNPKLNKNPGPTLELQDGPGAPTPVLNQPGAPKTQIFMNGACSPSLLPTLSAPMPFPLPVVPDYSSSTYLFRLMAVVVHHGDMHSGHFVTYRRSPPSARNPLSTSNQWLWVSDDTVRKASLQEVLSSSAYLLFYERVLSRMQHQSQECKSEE
USP28 block = blocks human USP28 ubiquitin-rhodamine cleavage; purified USP28, Ub-rhodamine cleavage fluorescence, 30 min; inhibition, % at 25 µM; 47,000 compounds, 3% hits; AID 1645857
USP17 inh = inhibitors of human USP17 deubiquitinase; 47,000 compounds, 6.5% hits; inhibition, % at 50 µM; A8MUK1; purified USP17, Ub-rhodamine cleavage fluorescence, 3 h
USP8 block = human USP8 deubiquitinase inhibition; P40818; purified USP8, Ub-rhodamine cleavage fluorescence, 30 min; 47,000 compounds, 4.2% hits; inhibition, % at 20 µM
A number is an active result; - = inactive; . = no result given. A selection: hits, their analogues and other compounds. The true share with any hit is near 13%. Cut-off read from the data, not from the text of the source: active = inhibition above about 30%; inactive = the rest.

SMILES | USP30 inh | USP28 block | USP17 inh | USP8 block
COc1ccc(-c2cc(-c3nnc(CSc4nnc(C)n4-c4ccccc4)o3)c3ccccc3n2)cc1OC | - | - | 36.4 | -
CC(C)CNC(=O)C1CCN(c2nc3ccc(-c4cncnc4)nc3s2)CC1 | - | - | - | -
Cc1ccc(-n2c(=O)c3ccccc3n(Cc3c(F)cccc3Cl)c2=O)cc1 | - | - | 62 | -
COc1ccc(CNC(=O)c2nnc(C(=O)Nc3ccc(F)cc3)s2)cc1 | - | - | - | -
Cc1nnc(NC(=O)CN2CCCCC2c2nc(C3CC3)no2)s1 (configuration not stated) | - | - | - | -
CCOC(=O)c1cc2c(ccn2C)n1CC(=O)N1CCCCC1 | - | - | - | -
CCc1ccc(S(=O)(=O)c2cnc3ccc(C)cc3c2N2CCCCC2)cc1 | - | - | - | -
O=C(Cn1cnc(-c2ccccc2)cc1=O)Nc1ccc(Oc2ccccc2)cc1 | - | - | - | 46
CCc1nc(-c2cccc(NC(=O)C3CC(=O)N(c4ccccc4)C3)c2)no1 (configuration not stated) | - | - | - | -
Oc1cccc2c(-c3ccc(O)c4c(O)cccc34)ccc(O)c12 | 94 | 92 | 98 | 98
N#Cc1ccc(C(=O)Nc2cnc(N3CCCCCC3)nc2)cc1 | . | . | 53 | -
Nc1ccc(NS(=O)(=O)c2ccc3c(c2)OCCCO3)cc1 | - | - | - | 32.9
Cc1ccc(NC(=O)c2ccc(N3C(=O)C(C)CS3(=O)=O)cc2Cl)cc1C (configuration not stated) | - | 39 | - | -
CCc1n[nH]c(=O)c2c1nnn2Cc1ccccc1F | - | - | - | -
Cc1ccc(S(=O)(=O)N2CCC3(CC2)NC(=O)c2ccccc2N3)c(C)c1 | - | - | 62 | -
CC(=O)N1CCOc2cc(S(=O)(=O)N3CCCC3c3cc(C)no3)ccc21 (configuration not stated) | - | 52 | - | -
CN(C)c1cccc2c(S(=O)(=O)NCCc3ccccn3)cccc12 | - | - | - | -
O=C(Cn1nc(-c2ccccc2)cc(NC(=O)c2ccccc2)c1=O)Nc1ccc(F)cc1 | 39 | - | 39 | -
COc1ccc(C2CC(=O)C3=C(C2)Nc2ccccc2N(C(C)=O)C3c2cccc(Cl)c2)cc1OC (configuration not stated) | - | - | - | -
O=C(CNC(=O)c1ccc2nc(-n3cccc3)sc2c1)NCc1ccccc1 | - | - | - | 39
Cc1ccc(Nc2nc(Nc3cccc(Cl)c3)nc3nccnc23)cc1 | - | - | - | -
O=C(NCc1cccnc1)c1ccc(COc2ccccc2Br)o1 | - | - | - | -
CCCCNc1nc2ccncc2n(Cc2ccccc2)c1=O | . | . | - | -
CCOc1cccc(CNc2nc3ccncc3n(Cc3ccccc3)c2=O)c1 | 36 | - | - | -
O=S(=O)(c1ccccc1)c1nnn2c1nc(NCc1ccc(Cl)cc1)c1ccccc12 | - | - | 42 | -
SMILES | USP30 inh | USP28 block | USP17 inh | USP8 block
Cc1ccc(S(=O)(=O)c2cnc3ccccc3c2N2CCCCCC2)cc1 | - | - | - | -
O=C1OC(C(=O)Nc2nc3c(ccc4ccccc43)s2)Cc2ccccc21 (configuration not stated) | - | - | 39.0 | -
COc1ccccc1CNC(=O)c1cn2c(n1)CCCC2 | - | - | - | -
O=C(c1cnc2ccccc2n1)N1CCC(S(=O)(=O)c2ccc(-c3ccco3)cc2)CC1 | - | - | 44 | 56
NC(=O)C1(N2CCCCC2)CCN(C(=O)CCCn2c(=O)[nH]c3cc(Cl)ccc3c2=O)CC1 | - | - | - | -
Cc1ccc(NC(=O)Cn2c(-n3nc(C)cc3C)nc3c(c2=O)CCCC3)c(C)c1 | 31 | - | 59 | -
COc1cc2c(oc(=O)c3cc(C)cc(OC)c32)c2c([C@@H]3OC(C)[C@@H](O)[C@@](C)(O)C3O)ccc(O)c12 (some centres not stated) | - | - | 79 | 59
CCn1cc(C(=O)O)c(=O)c2cc(F)c(N3CCN(C(=O)c4ccc(OC)c(OC)c4)CC3)cc21 | - | - | - | -
O=C(c1ccccc1)N1CCC(c2cc(=O)n3[nH]ccc3n2)CC1 | - | - | - | -
O=C(Nc1cccnc1Cl)c1cc(-c2ccco2)on1 | . | . | - | -
CNC(=O)[C@@]12CCCN(c3ncccn3)[C@@H]1CN(Cc1cccc(Cl)c1)C2 | - | - | - | -
O=C(NCCc1ccc(Cl)cc1)c1cc2ccccc2s1 | - | - | - | -
O=c1ccn(-c2ccccc2)nc1-c1nc(-c2ccc(Br)cc2)no1 | - | - | 37 | 62
COc1ccc(-n2c(SCc3ccccc3C#N)nnc2-c2ccncc2)cc1 | - | - | - | -
O=C(Cn1cnc2cc3c(cc21)OCCCO3)N1CCCc2ccccc21 | - | - | - | 36.9
Cc1cc(C)nc(N2CCC(C(=O)NC(C)c3ccccc3)CC2)n1 (configuration not stated) | - | - | - | -
Cc1cccc2sc(N3CCN(C(=O)CCc4ccccc4)CC3)nc12 | - | - | . | -
CCn1cc(-c2nc(-c3ccccn3)no2)c(=O)c2cc(F)ccc21 | - | - | 58.0 | -
COc1ccc(C(=O)Nc2cnc(N3CCCCCC3)nc2)cc1 | - | 44 | - | -
CN(C)c1ccc(CNC(=O)c2nnc(C(=O)Nc3ccccc3)s2)cc1 | - | - | - | 37
O=S(=O)(c1ccc(Cl)cc1)c1nc(-c2ccco2)oc1NCc1ccccc1 | - | - | - | -
O=C1CN(C(=O)COC(=O)c2ccc(Cl)cc2)c2ccccc2N1 | - | - | - | -
O=C(c1cc(C2CC2)[nH]n1)N1CCC(C2Nc3ccccc3S(=O)(=O)N2)CC1 (configuration not stated) | - | - | - | -
CC1=C(C(=O)Nc2ccc3c(c2)OCCO3)C2(CCCCCC2)OC1=O | - | - | - | -
CCCc1noc(-c2ccc(-n3ncc(C(=O)N4CCN(C)CC4)c3C)nc2)n1 | 30 | - | - | -
SMILES | USP30 inh | USP28 block | USP17 inh | USP8 block
COc1cc(NC(=O)c2cc(CN3CCOCC3)on2)cc(OC)c1 | - | 54 | - | -
CCCn1c(-c2ccc(F)cc2)cn2c(-c3ccccc3)c(-c3ccccc3)nc12 | - | - | - | 68
CC(C)c1ccc(NC(=O)C2C3C=CC4(O3)C2C(=O)N(CCCN(C)Cc2ccccc2)C4C(=O)NC2CCCCC2)cc1 (configuration not stated) | - | - | - | -
COc1cc2cc(Oc3ccc4ccc(=O)oc4c3)c(=O)oc2cc1O | 34 | - | - | -
COc1cccc(N2CCN(c3ccc4nnc(CCC(=O)N5CCCC5)n4n3)CC2)c1 | - | - | - | -
COc1ccc(C2Nc3ccccc3C(=O)N2c2ccc3c(c2)OCO3)cc1O (configuration not stated) | - | - | 45 | 57
COc1ccc(C2CC(=O)c3cnc(NCC4CCCO4)nc3C2)cc1OC (configuration not stated) | 30 | - | - | -
COc1ccccc1N1CC(C(=O)Nc2ccc3c(c2)OCO3)CC1=O (configuration not stated) | - | - | - | -
Cc1c(C(=O)NCC2CCCCC2)nnn1-c1cccc2c1CCN(C1CCOCC1)C2 | - | - | - | 35.6
COc1ccc(C(=O)/C=C2\NCCc3cc4c(cc32)OCCCO4)cc1OC | - | - | - | -
Cc1cc(=O)oc2cc(OC(=O)C3CCN(C(=O)c4ccc(Cl)cc4)CC3)ccc12 | 50 | - | - | -
COc1ccc(CCNC(=O)c2cc(C3CC3)nc3c2cnn3C(C)C)cc1 | - | 68 | - | -
